# Compound activity as filed in PubChem BioAssay.
# HSP90 refold inh: blocks HSP90-mediated luciferase refolding in reticulocyte lysate | Rabbit reticulocyte lysate, luciferase refolding luminescence, 3 h | inhibition, % at 5.6 µM | 290,000 compounds, 0.91% hits | AID 1789;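 active = inhibition above the screen-wide mean plus 3 SD, computed separately per campaign, cut at about 16% in these data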;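 also: 0% = DMSO wells and 100% = 60 µM geldanamycin wells; inhibitors lower the luminescence because luciferase stays unfolded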
# TWEAK Fn14 block: TWEAK-Fn14 signaling inhibition | 360,000 compounds, 2% hits | inhibition, % at 10 µM | TWEAK-stimulated Fn14 reporter cells, luciferase luminescence, 8 h; in the data active = inhibition above about 50%
# LGR2 inh: inhibitors of bursicon-induced Drosophila LGR2 receptor cAMP signaling; 380,000 compounds, 0.35% hits; inhibition, % at 9.99 µM; HEK293 LGR2, CRE-luciferase, bursicon-stimulated, 4 h;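 active = drop in luminescence signal, shown as inhibition above about 50% in the replicate tests, limit read from the data, passing the limit was not always enough; inconclusive = probably only some replicates passing the limit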;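 also: agonist challenge used bursicon conditioned medium at about half maximal strength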
# TROY NFkB inh: TROY signaling inhibition | inhibition, % at 10 µM | Q293 LMP1-TROYcd NF-kB luciferase reporter, 4 h | 360,000 compounds, 0.98% hits;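 active = compounds whose plate-normalised and pattern-corrected inhibition of the luciferase reporter signal at the single screening dose is 50% or more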
# HSP90 confirm: HSP90 inhibition, confirmation assay; shares compounds with HSP90 refold inh; rabbit reticulocyte lysate, luciferase refolding luminescence, 3 h; inhibition, % at 5.9 µM; 2,300 compounds, 64% hits; AID 1846; in the data active = inhibition above about 18%;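 also: 0% = vehicle wells and 100% = reference inhibitor wells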
# luciferase ctr: firefly luciferase inhibition, HSP90 counter-screen; shares compounds with HSP90 refold inh; purified native firefly luciferase, luminescence; inhibition, % at 5.9 µM; 2,300 compounds, 48% hits; AID 1847;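 active = inhibition above the mean inhibition of all tested sample wells plus 3 SD, cut at about 10% in these data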;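 also: 0% = DMSO with luciferase and 100% = wells lacking luciferase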
# Target sequence (P08659 whole entry, looked up): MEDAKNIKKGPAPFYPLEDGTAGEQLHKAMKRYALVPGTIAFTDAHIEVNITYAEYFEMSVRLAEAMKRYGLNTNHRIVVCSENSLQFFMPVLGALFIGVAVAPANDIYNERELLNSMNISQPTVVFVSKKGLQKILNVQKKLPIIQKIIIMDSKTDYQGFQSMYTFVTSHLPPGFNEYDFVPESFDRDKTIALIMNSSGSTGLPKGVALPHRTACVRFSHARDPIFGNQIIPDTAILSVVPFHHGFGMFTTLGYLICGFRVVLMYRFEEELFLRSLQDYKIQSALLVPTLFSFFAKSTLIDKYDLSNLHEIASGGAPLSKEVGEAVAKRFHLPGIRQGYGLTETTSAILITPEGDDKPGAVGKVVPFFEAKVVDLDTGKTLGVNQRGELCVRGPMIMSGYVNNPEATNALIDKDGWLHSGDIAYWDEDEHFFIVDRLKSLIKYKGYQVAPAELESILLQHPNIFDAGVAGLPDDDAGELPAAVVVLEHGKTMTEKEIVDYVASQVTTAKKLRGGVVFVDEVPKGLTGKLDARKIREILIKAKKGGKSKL
# * = called active by the depositor; ? = inconclusive; / = no result shown. This is a sample that favours compounds with a hit; in the whole collection about 2.2% have one here.
SMILES,HSP90 refold inh,TWEAK Fn14 block,LGR2 inh,TROY NFkB inh,HSP90 confirm,luciferase ctr
Cc1ccc2nc(-c3ccccc3)cn2c1,85.9*,105.4*,/,85.5*,91.8*,83.0*
Brc1ccc(C2Nc3cccc4cccc(c34)N2)o1,19.0*,19.5,/,13.4,10.8,-17.6
Cc1noc(C)c1S(=O)(=O)Nc1ccc2c(c1)C(=O)N([C@H](C)CO)C[C@H](C)[C@H](CN(C)S(=O)(=O)c1ccc(F)cc1)O2,/,/,20.8,/,/,/
COc1ccc2c3c([nH]c2c1)[C@@H](CO)N(Cc1ccccc1F)CC31CCN(CC2CC2)CC1,/,/,8.2,/,/,/
CNc1nc(-c2ccc3c(c2)CCN3C(=O)c2ccc(F)cc2)cs1,19.1*,9.4,-104.4,3.2,14.2,-23.2
Cc1cc(C)c2oc(-c3cccc(N)c3)nc2c1,-0.4,-13.1,/,-79.1,/,/
COc1ccc(Nc2nc(-c3sc(N)nc3C)cs2)cc1,30.0*,-13.7,/,-31.2,-3.8,-21.2
COc1cc(/C=C/[N+](=O)[O-])ccc1OCc1cccc(C(=O)O)c1,62.9*,/,/,/,50.6*,1.5
Cc1ccsc1/C=N\NC(=O)c1n[nH]c2c1CCC2,19.9*,81.4*,78.4*,41.4,47.5*,43.0*
Oc1ccc(C[C@@H](CN2CCC[C@@H]2CN2C(=S)NC[C@@H]2Cc2ccccc2)N2C[C@H](Cc3ccccc3)N(CCc3ccccc3)C2=S)cc1,/,11.1,9.9,18.0,/,/
O=C(CCN1C(=O)/C(=C/c2ccccc2)SC1=S)NCCCN1CCOCC1,-2.1,12.6,6.7,-17.0,/,/
CCOC(=O)c1cc2c(=O)n3ccccc3nc2n(C)c1=NC(=O)c1c(-c2c(F)cccc2Cl)noc1C,/,-16.3,2.9,-16.4,/,/
O=C(Nc1nc2c(F)cc(F)cc2s1)C1CCN(C(=O)c2ccc(F)cc2)CC1,/,-6.0,-49.6,-18.6,/,/
NNC(=S)Nc1ccccc1Cl,45.3*,-8.4,-25.6,13.8,26.7*,-17.5
O=C(O)COc1ccccc1/C=N/NC(=O)c1cc(-c2ccc(F)cc2)nc2ccccc12,17.0*,-7.6,6.5,-17.3,25.0*,7.8
CCOc1cc(CNc2ccc(N3CCOCC3)cc2)cc(Br)c1OCC,3.6,18.0,18.0,24.1,/,/
C/C(=N\NC(=O)c1cc2ccccc2cc1O)c1cccs1,22.4*,52.8*,-35.9,-7.8,33.7*,37.9*
Cc1ccc2nc(-c3ccc(O)c(O)c3)cn2c1,30.2*,68.5*,?,-8.7,41.1*,9.7*
O=C(Nc1ccc(CN2CCOCC2)cc1)c1cc2ccccn2n1,44.7*,86.9*,78.1*,69.2*,61.5*,41.2*
CN(C)c1ccc(C2Nc3cccc4cccc(c34)N2)cc1,41.6*,9.0,-25.4,-41.2,37.1*,-3.0
CN(C)c1ccc(/C=C/C=C2/SC(=S)N(c3ccccc3)C2=O)cc1,34.4*,13.2,/,-48.0,20.7*,11.8*
COc1ccc(NC(=O)CN(C)CC(=O)Nc2cccc(F)c2)cc1S(=O)(=O)N1CCCCC1,/,-1.6,-5.2,-3.0,/,/
CO[C@@H]1CN(C)C(=O)c2cc(NC(=O)NC3CCCC3)ccc2OC[C@H](C)N(CC2CC2)C[C@@H]1C,/,/,3.1,/,/,/
CC(C)c1ccc(C(=O)Nc2ccc(CN3CCOCC3)cc2)cc1,23.6*,17.9,-25.7,7.2,19.5*,-10.3
CCOc1ncccc1C(=O)Nc1cccc(S(=O)(=O)N2CCCCC2)c1,/,26.6,-24.5,6.4,/,/
SMILES,HSP90 refold inh,TWEAK Fn14 block,LGR2 inh,TROY NFkB inh,HSP90 confirm,luciferase ctr
COC(=O)C[C@H]1C[C@@H]2c3cc(NC(=O)Nc4ccc(OC)cc4)ccc3O[C@@H]2[C@H](CO)O1,/,/,12.6,/,/,/
CC1(C)CC(=O)c2cc(C(=O)NNc3ccccc3)c(=O)n(-c3ccccc3)c2C1,3.8,-11.3,4.5,-4.5,/,/
C[C@H]1CN([C@@H](C)CO)C(=O)c2cc(NC(=O)CCC(F)(F)F)ccc2O[C@H]1CN(C)C(=O)Nc1cccc2ccccc12,/,/,18.2,/,/,/
NNC(=O)c1c(O)c2cccc3c2n(c1=O)CCC3,18.7*,6.5,-4.0,8.4,2.8,-4.6
O=C1CN(C(=O)CNCc2ccc(Cl)cc2)c2ccccc2N1,25.5*,-1.2,-3.3,4.1,-12.7,-11.0
N#Cc1cc2cc3c(cc2nc1SCC(=O)N1CCOCC1)OCCO3,20.8*,96.8*,22.2,75.6*,16.6*,-2.8
O=C(C[C@H]1C=C[C@@H](NS(=O)(=O)c2ccccc2)[C@@H](CO)O1)N1CCC(Cc2ccccc2)CC1,/,/,6.1,/,/,/
Clc1ccc(-c2cn3cc(Cl)ccc3n2)cc1,31.8*,75.2*,38.3,33.0,54.8*,53.6*
O=C1c2cccnc2C(=O)N1CO,-1.4,-12.3,/,-26.8,/,/
O=C(CC1CC1)N1CC(=O)N2[C@H](CO)[C@@H](c3ccc(C#Cc4ccccc4)cc3)[C@@H]2C1,/,/,7.0,/,/,/
O=C(NNc1nc2ccccc2o1)c1ccccc1,20.3*,6.7,23.6,36.1,27.8*,19.8*
O=c1cc[nH]c2ccc(Cl)cc12,-2.0,-4.2,-8.3,-5.4,/,/
CCOc1ccc(Nc2nc(-c3sc(N)nc3C)cs2)cc1,20.1*,-15.8,-14.9,-11.8,0.7,-21.4
Oc1ccc(-c2cn3cc(C(F)(F)F)ccc3n2)cc1,17.0*,28.2,42.7,-54.7,49.1*,39.6*
O=C(NC12CC3CC(CC(C3)C1)C2)c1ccc(COc2ccc(Cl)cc2[N+](=O)[O-])o1,2.3,12.0,/,-10.9,/,/
CC(/C=C1\SC(=S)N(CC(=O)O)C1=O)=C\c1ccccc1,-4.8,-2.1,8.2,-31.6,/,/
O=C(C1CCOCC1)N1[C@@H](CO)[C@@H](c2ccccc2)C12CN(Cc1cccnc1)C2,/,/,-4.5,/,/,/
Cc1c(NC(=S)NC(=O)c2cc3ccccc3o2)cccc1C(=O)O,20.6*,2.4,-99.8,-45.4,20.0*,-16.4
CN(C)c1ccc2c(c1)[C@@H]1C[C@@H](CC(=O)NCc3cccc(F)c3)O[C@@H](CO)[C@@H]1O2,/,/,14.5,/,/,/
COCC(=O)N(C)C[C@H]1Oc2ncc(C#CC(C)(C)O)cc2C(=O)N([C@@H](C)CO)C[C@@H]1C,/,/,-24.7,/,/,/
O=C(C1CC1)N1[C@@H](CO)[C@@H](c2ccccc2)C12CN(Cc1cncnc1)C2,/,/,20.4,/,/,/
O=C(Nc1ccc2c(c1)OCO2)C1CCCN(S(=O)(=O)Cc2ccccc2)C1 (stereo not given),-2.2,-4.3,/,0.1,/,/
Nc1cccc(-c2nc3ccc(N)cc3s2)c1,19.6*,77.6*,/,13.0,66.1*,52.6*
COc1ccc(CCNc2nc(-c3sc(N)nc3C)cs2)cc1OC,29.1*,-9.4,/,4.0,5.4,-4.5
COc1ccc(-c2cc3nc(C)cc(N)n3n2)cc1,42.0*,60.2*,/,10.0,61.1*,41.1*
C(=N\Nc1nc2ccccc2[nH]1)/c1ccccn1,79.4*,100.3*,89.7*,82.2*,88.0*,84.7*
Fc1ccccc1Nc1nc2ccccc2o1,23.6*,39.6,-21.0,-11.3,41.0*,28.4*
Cc1ccc2nc(-c3cccc(N)c3)oc2c1,23.4*,78.2*,14.9,36.3,66.6*,63.9*
CC(C)(C)C(=O)Nc1ccc(-c2cc3cc(Cl)ccc3o2)cc1,39.8*,57.9*,/,61.5*,23.8*,12.5*
